PubChem BioAssay (NCATS)
Inconclusive results are not listed. Active and inactive are the calls of the source. The call rests on the fitted dose curve; in most records, active means well fitted cell-killing curve with a large enough effect; inconclusive means small, poorly fitted or top-dose-only effect, or effect the other way; inactive means flat fitted curve, though single readings scatter.

Tests used:
Test in all cases: Primary qHTS to identify gynecologic anti-cancer compounds using libraries of approved drugs and bioactive compounds (AID 1345084); further: nearly all actives have a fitted effect of over 55% in size
C33A = conditions: Gynecologic cancer cell panel viability, ATPlite luminescence, 48 h; series mostly up to 57.5 µM
Procedure, shortened: (§1)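 In this quantitative HTS, cell killing is estimated from loss of ATP-dependent luciferase light. Cells see five compound concentrations over a 48 h exposure.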

CAOV3 = conditions: Gynecologic cancer cell panel viability, ATPlite luminescence, 48 h; series mostly up to 57.5 µM
Procedure, shortened: as §1

CASKI = conditions: Gynecologic cancer cell panel viability, ATPlite luminescence, 48 h; series mostly up to 57.5 µM
Procedure, shortened: as §1

Es-2 = conditions: Gynecologic cancer cell panel viability, ATPlite luminescence, 48 h; series mostly up to 57.5 µM
Procedure, shortened: as §1

HeLa = conditions: Gynecologic cancer cell panel viability, ATPlite luminescence, 48 h; series mostly up to 57.5 µM
Procedure, shortened: as §1

Hek293T = conditions: Gynecologic cancer cell panel viability, ATPlite luminescence, 48 h, control line for the selectivity index; series mostly up to 57.5 µM
Procedure, shortened: as §1

JEG-3 = conditions: Gynecologic cancer cell panel viability, ATPlite luminescence, 48 h; series mostly up to 57.5 µM
Procedure, shortened: as §1

OV90 = conditions: Gynecologic cancer cell panel viability, ATPlite luminescence, 48 h; series mostly up to 57.5 µM
Procedure, shortened: as §1

PA-1 = conditions: Gynecologic cancer cell panel viability, ATPlite luminescence, 48 h; series mostly up to 57.5 µM
Procedure, shortened: as §1

SKOV3 = conditions: Gynecologic cancer cell panel viability, ATPlite luminescence, 48 h; series mostly up to 57.5 µM
Procedure, shortened: as §1

Tov-21-G = conditions: Gynecologic cancer cell panel viability, ATPlite luminescence, 48 h; series mostly up to 57.5 µM
Procedure, shortened: as §1

Tov112D = conditions: Gynecologic cancer cell panel viability, ATPlite luminescence, 48 h; series mostly up to 57.5 µM
Procedure, shortened: as §1

Measured: Potency

CC(C)=CCC/C(C)=C/CCC1(C)Oc2c(c(O)cc3c2CN(C(CCC(=O)O)C(=O)O)C3=O)CC1O (stereo not given)
inactive: all assays above

CC(=O)OC1C[C@]2(C)C(O)CC(C)=C[C@H](OC(=O)c3ccc(O)cc3)C2[C@]1(O)C(C)C (stereo not given in full)
inactive: all assays above

CC(C)=C/C=C\[C@H](C)[C@H]1CC[C@]2(C)C[C@@H]3C(C)=CC(=O)C3/C(CO)=C\C[C@@H]12 (stereo not given in full)
inactive: all assays above

CC1(C)CC2C(O)c3cocc3CC(C)(O)C2C1 (stereo not given)
inactive: all assays above

CC/C=C\CC1C(=O)C=CC1(CCCCCCCC(=O)O)OC(C)=O (stereo not given)
inactive: all assays above

C/C=C1\[C@H](OC2OC(COC3OC(CO)C(O)C(O)C3O)C(O)C(O)C2O)OC=C(C(=O)OC)[C@H]1CC(=O)OCCc1ccc(O)cc1 (stereo not given in full)
inactive: all assays above

C/C=C(/COC(=O)/C(C)=C/C)C(=O)OC(CC)c1ccc(OC)c(OC)c1 (stereo not given)
inactive: all assays above

C[C@@H]1C[C@@H](O)[C@@]23CO[C@@H](O)[C@@H]2CCC[C@@H]3[C@@]12C[C@@H](c1ccoc1)OC2=O
inactive: all assays above

CCOc1ccc2nc(SCCN3CCOCC3)[nH]c2c1
inactive: all assays above

COc1cc(N)c(Cl)cc1C(=O)NC[C@@H]1CCN2CCC[C@@H]12
inactive: all assays above

CC(=O)O[C@H]1[C@@H](O)[C@H](O[C@H]2[C@@H]3C=CO[C@@H](O[C@H]4O[C@@H](CO)[C@H](O)[C@@H](O)[C@@H]4O)[C@@H]3[C@@]3(CO)O[C@@H]23)O[C@@H](C)[C@@H]1OC(=O)/C=C/c1ccccc1
inactive: all assays above

O=C(CCc1ccccc1)N1CCC(O)(Cn2cnc3cc(Cl)ccc3c2=O)CC1
inactive: all assays above

O=C(CCc1nnc2n(Cc3ccc(Cl)cc3)c(=O)c3ccccc3n12)NCCC1=CCCCC1
inactive: all assays above

O=C1CC2(CCCC2)[C@H](O)C(=O)N1CCCCN1CCN(c2ncccn2)CC1
inactive: all assays above

COc1ccc(CNC(=O)c2cc(-c3cncc(C)c3)ncc2-c2nccs2)nc1OC
inactive: all assays above
